According to the supplement of paper PMC13172266:
Counter-ions that a name gives are not always drawn.

Assays:
Assay in all cases: cell proliferation relative to vehicle (% of vehicle); higher = less growth inhibition
Conditions in all cases: 72 h
[1] = system: U2932 TK216-resistant clone 2
Procedure, shortened: (§1)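 A targeted inhibitor library of 348 compounds was tested on the ABC-DLBCL line U2932, both parental and two clones made resistant to an ETS-targeting agent by repeated exposure over almost a year. Cells were grown at 37°C and 5% CO2 in medium with 10% FBS, then treated at 500 nM or 50 nM for 72 h. MTT was added for 4 h, stopped with 25% SDS, and absorbance was read on a Cytation 3. Proliferation is reported as percent of proliferating cells relative to vehicle (DMSO).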

[2] = system: U2932 TK216-resistant clone 3
Procedure, shortened: as §1

U2932 parental = system: U2932 parental
Procedure, shortened: as §1

Structure (SMILES)	cell proliferation ([1]; 50 nM)	cell proliferation ([1]; 500 nM)	cell proliferation ([2]; 50 nM)	cell proliferation ([2]; 500 nM)	cell proliferation (U2932 parental; 50 nM)	cell proliferation (U2932 parental; 500 nM)
Cc1cnc(-c2cnc(NCCNc3ccc(C#N)cn3)nc2-c2ccc(Cl)cc2Cl)[nH]1	101	97.6	107	96.8	99.8	95
CC(=O)Nc1ccc(NC(=S)NC(=O)c2ccc(C(C)(C)C)cc2)cc1 [Tenovin-1]	105	95.1	107	102	102	98.7
CC[C@@]1(O)C(=O)OCc2c1cc1n(c2=O)Cc2cc3cc(O)ccc3nc2-1 [(S)-10-Hydroxycamptothecin]	4.11	1.46	7.4	5.84	2.21	0.765
Cc1cccc(-c2[nH]c(CNc3ccccc3F)nc2-c2ccc3ncnn3c2)n1	106	102	99.6	106	104	98.6
COc1cc2c(c(OC)c1OC)-c1c(cc3c(c1OC)OCO3)CC(C)C(C)C2 (centres undefined) [Schisandrin B (Sch B)]	99.1	104	108	97.6	97.2	95.9
Cn1cc(C2=C(c3ccc(Cl)cc3Cl)C(=O)NC2=O)c2ccccc21	105	96.2	105	108	97.8	100
Oc1cc(O)cc(/C=C/c2ccc(O)c(O)c2)c1 [Piceatannol]	97.8	99.7	97.6	100	98.7	94
COc1cc2ncnc(Nc3ccc(O)c(Br)c3)c2cc1OC	106	111	96.2	105	98.3	101
COc1ccc(-n2c(SCCCN3C(=O)c4cccc5cccc(c45)C3=O)nnc2-c2ccncc2)cc1	106	97.3	104	99.4	94.3	94.5
Nc1nc(N)c2nc(-c3cccc(O)c3)c(-c3cccc(O)c3)nc2n1	103	100	110	96.6	99	99.2
FC(F)(F)c1ccc(/C=C/c2nc(COc3ccc(CCCCn4ccnn4)cc3)co2)cc1 [Mubritinib (TAK 165)]	90.7	61	80.9	63.5	85.6	57.4
CC(C)(C)c1cc(NC(=O)Nc2ccc(-c3cn4c(n3)sc3cc(OCCN5CCOCC5)ccc34)cc2)no1 [Quizartinib (AC220)]	95.7	97.3	95	90.2	101	102
CN[C@@H](C)C(=O)N[C@H]1CN(C(=O)CC(C)C)CC[C@H]2CC[C@@H](C(=O)NC(c3ccccc3)c3ccccc3)N2C1=O	106	111	94.6	105	94	103
CC(C)c1onc(-c2c(Cl)cccc2Cl)c1COc1ccc(/C=C/c2cccc(C(=O)O)c2)c(Cl)c1	105	112	104	105	108	111
O=c1[nH]c(=O)n([C@H]2C[C@H](O)[C@@H](CO)O2)cc1F [Floxuridine]	60.3	37.4	95.2	72.5	73.1	34.2
Cc1nc(C(=O)NCC(=O)O)c(O)c2ccc(Oc3ccccc3)cc12	102	98.6	104	98.5	98.3	95.4
O=C(CCCCCCC(=O)Nc1ccccc1)NO [Vorinostat (SAHA, MK0683)]	108	91.3	107	88.9	98.2	81.6
CO[C@H]1C[C@@H]2CC[C@@H](C)[C@@](O)(O2)C(=O)C(=O)N2CCCC[C@H]2C(=O)O[C@H]([C@H](C)C[C@@H]2CC[C@@H](OC(=O)C(C)(CO)CO)[C@H](OC)C2)CC(=O)[C@H](C)/C=C(\C)[C@@H](O)[C@@H](OC)C(=O)[C@H](C)C[C@H](C)/C=C/C=C/C=C/1C	68.3	64.8	65	65.1	59.6	58.9
Cn1cnc2c(F)c(Nc3ccc(Br)cc3Cl)c(C(=O)NOCCO)cc21 [Selumetinib (AZD6244)]	106	95.8	97	90.1	99.3	101
Cc1ccc([C@@H]2O[C@H](CO)[C@@H](O)[C@H](O)[C@H]2O)cc1Cc1ccc(-c2ccc(F)cc2)s1 [Canagliflozin]	93.3	102	104	104	91.9	87.9
CC(=O)c1c(C)c2cnc(Nc3ccc(N4CCNCC4)cn3)nc2n(C2CCCC2)c1=O	93.7	85.1	97.3	92.5	87.6	88.8
O=C(/C=C\n1cnc(-c2cc(C(F)(F)F)cc(C(F)(F)F)c2)n1)NNc1cnccn1	87.7	36.3	58.9	57.6	82.9	44.1
Oc1ccc(/C=C/c2cc(O)cc(O)c2)cc1 [Resveratrol]	102	111	102	106	103	101
COc1ccc(S(=O)(=O)N(C(C)=O)c2ccccc2/C=C/c2cc[n+]([O-])cc2)cc1	103	12.6	99.5	13.2	88.7	11.3
CC1(C)CCC(CN2CCN(c3ccc(C(=O)NS(=O)(=O)c4ccc(NCC5CCOCC5)c([N+](=O)[O-])c4)c(Oc4cnc5[nH]ccc5c4)c3)CC2)=C(c2ccc(Cl)cc2)C1	74.5	29.9	84.4	35.1	90.7	66.9

Structure (SMILES)	cell proliferation ([1]; 50 nM)	cell proliferation ([1]; 500 nM)	cell proliferation ([2]; 50 nM)	cell proliferation ([2]; 500 nM)	cell proliferation (U2932 parental; 50 nM)	cell proliferation (U2932 parental; 500 nM)
Cc1nc(-c2ccc(OCC(C)C)c(C#N)c2)sc1C(=O)O [Febuxostat]	101	110	106	104	102	103
NC(=O)c1ccc(-c2nc(-c3ccccn3)c(-c3ccc4c(c3)OCO4)[nH]2)cc1	115	109	100	102	101	101
O=C1c2c(O)ccc(O)c2C(=O)c2c(NCCNCCO)ccc(NCCNCCO)c21 [Mitoxantrone HCl]	9.19	5.75	14.8	10.6	16.4	7.06
COc1cc2nccc(Oc3ccc(NC(=O)C4(C(=O)Nc5ccc(F)cc5)CC4)cc3)c2cc1OC	102	98	100	106	95.4	99.2
Nc1cccc2c1CN(C1CCC(=O)NC1=O)C2=O (centres undefined) [Lenalidomide (CC-5013)]	107	98	102	96	98	99.7
COc1ccc(C2=N[C@H](c3ccc(Cl)cc3)[C@H](c3ccc(Cl)cc3)N2C(=O)N2CCNC(=O)C2)c(OC(C)C)c1 [Nutlin-3b]	105	96.6	100	107	102	99.6
CN(C)Cc1ccc(S(=O)(=O)n2ccc(/C=C/C(=O)NO)c2)cc1 [Resminostat]	99.1	93.8	92	90.4	93.4	84.7
Cn1cncc1[C@@](N)(c1ccc(Cl)cc1)c1ccc2c(c1)c(-c1cccc(Cl)c1)cc(=O)n2C [Tipifarnib]	91.9	90.6	71.5	74.9	62.7	62.5
Cc1cc(Nc2nc(N[C@@H](C)c3ncc(F)cn3)ncc2Cl)[nH]n1	116	108	105	117	96.7	91.5
COc1cc(Nc2ncc(F)c(Nc3ccc4c(n3)NC(=O)C(C)(C)O4)n2)cc(OC)c1OC [R406 (free base)]	98	87.2	103	98.3	94.8	92.8
CN1CCN(CCCNc2ncc(Cl)c(-c3cc4c(C(=O)NC5CC5)cccc4s3)n2)CC1	101	86.5	98.2	99	95.3	100
CCN(c1cc(-c2ccc(CN3CCOCC3)cc2)cc(C(=O)NCc2c(C)cc(C)[nH]c2=O)c1C)C1CCOCC1	92.4	80.1	96.4	87.6	89.5	82.5
OCCn1cc(-c2ccc3c(c2)CC/C3=N\O)c(-c2ccncc2)n1	105	106	97	91.9	105	103
NC(=O)c1ccc(N(C(N)=O)c2c(F)cccc2F)nc1-c1ccc(F)cc1F	106	100	108	99.3	99.3	98.7
CC(C)C[C@H](NC(=O)[C@H](CCc1ccccc1)NC(=O)CN1CCOCC1)C(=O)N[C@@H](Cc1ccccc1)C(=O)N[C@@H](CC(C)C)C(=O)[C@@]1(C)CO1 [Carfilzomib (PR-171)]	-2.48	-4.13	-2.24	-4.17	-1.34	-1.99
COc1cc(F)c(F)c(Nc2ccc(I)cc2F)c1NS(=O)(=O)C1(C[C@H](O)CO)CC1 [Refametinib (RDEA119, Bay 86-9766)]	104	92.6	105	97.1	92.8	96.2
CN[C@@H](C)C(=O)N[C@H](C(=O)N1CCC[C@H]1C(=O)Nc1snnc1-c1ccccc1)C1CCCCC1	102	111	97.2	107	95	103
O=c1ncccn1[C@@H]1O[C@H](CO)[C@@H](O)[C@H]1O [Zebularine]	111	95.5	102	99.9	105	102
CC(=O)O[C@@]12CO[C@@H]1C[C@H](O)[C@@]1(C)C(=O)[C@H](O)C3=C(C)[C@@H](OC(=O)[C@H](O)[C@@H](NC(=O)OC(C)(C)C)c4ccccc4)C[C@@](O)([C@@H](OC(=O)c4ccccc4)[C@H]21)C3(C)C [Docetaxel]	8.81	11.6	5.58	6.54	9.62	9.31
O=C(NCCCNc1nc(Nc2cccc(NC(=O)N3CCCC3)c2)ncc1I)c1cccs1	98.5	98.8	99.5	95.7	97.2	92.1
O=C(/C=C/c1ccc2ccccc2n1)c1ccncc1	99.7	83.1	102	88.3	98.2	89.1
CCCCc1nc2cc(/C=C/C(=O)NO)ccc2n1CCN(CC)CC [Pracinostat (SB939)]	107	54	89.2	64.4	91.7	50.1
O=C(c1cc(Cc2n[nH]c(=O)c3ccccc23)ccc1F)N1CCN(C(=O)C2CC2)CC1	103	99.3	103	103	99.6	94.9
COc1ccc(-c2ccc3c(N4CCOCC4)nc(N4C[C@@H](C)O[C@@H](C)C4)nc3n2)cc1CO	95.3	46.8	98.9	49.3	91.4	57.7
